Data as given in the supplement of paper PMC9135407.
Several values for one entry are separate records, joined by “and”; a condition that tells them apart may be missing. Equal values may be shown once. Where a name gives a salt, the structure may show the parent alone. The whole screen tested about 5,800 compounds, of which about 620 (11%) showed activity. Many of the other results were omitted from the sample, so actives are more common in it than they were. Values without a mark were called inactive.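 Rule for the calls: active = score above a cut-off or among the top three wells of a plate; in these data no inactive exceeds 0.85.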

Tested on: primary human hepatic stellate cells (donor 1)
Assay: scaled lipid accumulation score (0 = DMSO-like, 1 = nortriptyline-like); higher = stronger HSC inactivation (lipid re-accumulation), active = hit call of the paper
Conditions: 48 h
[1] = library stock concentration: 10 mM
[2] = library stock concentration: 3.33 mM
[3] = library stock concentration: 80 uM
[4] = library stock concentration: 400 uM
[5] = library stock concentration: 2 mM
[6] = library stock concentration: 1 mM

For `NC(=O)N1C(=O)/C(=C(\O)c2cccs2)c2cc(Cl)ccc21` [Tenidap], the “scaled lipid accumulation score” value [1] was ≤ -0.001.

For `O=C(O)c1cc(O)c2ccc(Cl)cc2n1` [7-Chlorokynurenic acid], the “scaled lipid accumulation score” value [1] was 0.023.

With `Cc1cnc(-c2ccccc2C(C)C)nc1NCc1ccc(-n2ccnn2)cc1` the “scaled lipid accumulation score” value [2] was ≤ -0.009 and the “scaled lipid accumulation score” value [1] was ≤ 0.

For `Nc1cc(N2CCCCC2)nc(N)[n+]1OS(=O)(=O)[O-]` [Minoxidil sulfate], the “scaled lipid accumulation score” value (library stock concentration: 17.3 mM) was ≤ -0.021.

In the case of `C=CCCCCCCCCC(=O)O` [Undecylenic acid], the “scaled lipid accumulation score” value (library stock concentration: 10.9 mM) is reported as ≤ 0.

For `O=S(=O)(c1cccc2cnccc12)N1CCCNCC1` [Fasudil], the “scaled lipid accumulation score” value (library stock concentration: 6.9 mM) was ≤ -0.006.

In the case of `O=S(=O)(c1cccc2c(Cl)cccc12)N1CCCNCC1` [listing 1 of 2 here], the “scaled lipid accumulation score” value [1] is reported as 1.02 (active).

With `O=S(=O)(c1cccc2c(I)cccc12)N1CCCNCC1` [ML-7, Hydrochloride] the “scaled lipid accumulation score” value [2] was 0.25.

`O=S(=O)(c1cccc2c(Cl)cccc12)N1CCCNCC1` [listing 2 of 2 here] was tested, and the “scaled lipid accumulation score” value (library stock concentration: 15.4 mM) was 0.912 (active).

With `O=S(=O)(c1cccc2cnccc12)N1CCCNCC1` [Fasudil hydrochloride] the “scaled lipid accumulation score” value [1] was 0.07.

For `O=S(=O)(c1cccc2cnccc12)N1CCCNCC1` [Fasudil (HA-1077) HCl], the “scaled lipid accumulation score” value [2] was ≤ 0 and the “scaled lipid accumulation score” value [1] was 0.14.

In the case of `NCCNS(=O)(=O)c1cccc2c(Cl)cccc12` [A3 hydrochloride], the “scaled lipid accumulation score” value [1] is reported as ≤ 0.

With `O=S(=O)(c1cccc2c(I)cccc12)N1CCCNCC1` [listing 1 of 2 here] the “scaled lipid accumulation score” value [1] was 0.931 (active).

With `CC1CN(S(=O)(=O)c2cccc3cnccc23)CCN1` (stereo unspecified) the “scaled lipid accumulation score” value [1] was 0.164.

With `O=S(=O)(c1cccc2cnccc12)N1CCCNCC1` the “scaled lipid accumulation score” value [1] was 0.257.

With `O=S(=O)(c1cccc2c(I)cccc12)N1CCCNCC1` [listing 2 of 2 here] the “scaled lipid accumulation score” value [3] was ≤ -0.001, the “scaled lipid accumulation score” value [4] was ≤ -0.001 and the “scaled lipid accumulation score” value [5] was 0.204.

With `O=S(=O)(c1cccc2cnccc12)N1CCNCC1` the “scaled lipid accumulation score” value [1] was 0.248.

For `O=c1[nH]ccc2c(S(=O)(=O)N3CCCNCC3)cccc12` [HA 1100 hydrochloride], the “scaled lipid accumulation score” value [1] was ≤ -0.001.

With `COCCOc1cc2nc[nH]c(=O)c2cc1OCCOC` the “scaled lipid accumulation score” value [1] was 0.018.

With `CCCCC[C@H](O)/C=C/[C@H]1C=CC(=O)[C@@H]1CCCCCCC(=O)O` [Prostaglandin A1] the “scaled lipid accumulation score” value [6] was 0.022 and 0.047.

`Nc1nc2c([nH]c(=O)n2[C@H]2C[C@H](O)[C@@H](CO)O2)c(=O)[nH]1` [8-hydroxy-2'-deoxy Guanosine] was tested, and the “scaled lipid accumulation score” value [6] was ≤ 0.

With `C[C@@H]1CC(=O)NN=C1c1ccc(NN=C(C#N)C#N)cc1` the “scaled lipid accumulation score” value [1] was 0.073.

`C[C@@H]1CC(=O)NN=C1c1ccc(NN=C(C#N)C#N)cc1` [Levosimendan] was tested, and the “scaled lipid accumulation score” value [2] was ≤ 0 and the “scaled lipid accumulation score” value [1] was ≤ 0.

`Cc1ccccc1/C=C/C1=NCCN1` [Metrazoline oxalate] was tested, and the “scaled lipid accumulation score” value [1] was 0.381.

`CCCCCC(=O)/C=C/C=C\CCCCCCCC(=O)O` [13-Keto-octadeca-9Z,11E-dienoic acid] was tested, and the “scaled lipid accumulation score” value (library stock concentration: 100 uM) was 0.012.

`O=Cc1c2[nH]c3ccccc3c2cc2[nH]c3ccccc3c12` [6-Formylindolo [3,2-B] carbazole] was tested, and the “scaled lipid accumulation score” value [6] was ≤ -0.02.

For `NC(C(=O)O)c1ccc(C(=O)O)c(C(=O)O)c1` (stereo unspecified), the “scaled lipid accumulation score” value [1] was ≤ -0.006.

In the case of `CN(C)c1cc2c(Nc3ccc4c(cnn4Cc4ccccc4)c3)ncnc2cn1`, the “scaled lipid accumulation score” value [1] is reported as 0.524.

`Cc1c(NC(=O)OC[C@@H]2COCCN2)cn2ncnc(Nc3ccc4c(cnn4Cc4cccc(F)c4)c3)c12.Cl` was tested, and the “scaled lipid accumulation score” value [2] was 1.15 (active) and the “scaled lipid accumulation score” value [1] was 1.2 (active).

For `Cc1nc2ccc(NC(=O)Nc3ccnc4cccnc34)cc2o1`, the “scaled lipid accumulation score” value [1] was ≤ -0.006.

In the case of `CC(=O)[C@]1(O)Cc2c(O)c3c(c(O)c2[C@@H](O[C@H]2C[C@H](N)[C@H](O)[C@H](C)O2)C1)C(=O)c1ccccc1C3=O` [Idarubicin], the “scaled lipid accumulation score” value (library stock concentration: 4 mM) is reported as 0.387 and the “scaled lipid accumulation score” value [1] is reported as ≤ -0.07.

In the case of `CC(=O)[C@]1(O)Cc2c(O)c3c(c(O)c2[C@@H](O[C@H]2C[C@H](N)[C@H](O)[C@H](C)O2)C1)C(=O)c1ccccc1C3=O`, the “scaled lipid accumulation score” value [1] is reported as 0.372.

For `CC(=O)[C@]1(O)Cc2c(O)c3c(c(O)c2[C@@H](O[C@H]2C[C@H](N)[C@H](O)[C@H](C)O2)C1)C(=O)c1ccccc1C3=O` [Idarubicin HCl], the “scaled lipid accumulation score” value [2] was 0.288 and the “scaled lipid accumulation score” value [1] was 0.179.

For `CCCCN1CCC(CCC(=O)c2cc(Cl)c(N)cc2OC)CC1`, the “scaled lipid accumulation score” value [1] was 0.511.

For `COc1cc(COc2cc(N)c(Cl)cc2C(=O)CCC2CCN(CCNS(C)(=O)=O)CC2)cc(OC)c1.Cl`, the “scaled lipid accumulation score” value [1] was 1.06 (active).

For `COc1cc(N)c(Cl)cc1C(=O)CCC1CCN(CCNS(C)(=O)=O)CC1`, the “scaled lipid accumulation score” value [1] was ≤ 0.

With `CC(C)(Cc1ccc2ccccc2c1)NC[C@@H](O)COc1cccc(Cl)c1C#N` the “scaled lipid accumulation score” value [2] was 0.524 and the “scaled lipid accumulation score” value [1] was 0.023.

In the case of `CC(C)Oc1ccc(Cc2ccc(NC3=NCCN3)cc2)cc1`, the “scaled lipid accumulation score” value [6] is reported as 0.221.

For `CN(C)C/C=C/C(=O)Nc1cc2c(Nc3ccc(F)c(Cl)c3)ncnc2cc1O[C@H]1CCOC1` [Afatinib  (TOVOK,  BIBW-2992) (0.4 mM)], the “scaled lipid accumulation score” value [4] was 0.318.

With `CN(C)C/C=C/C(=O)Nc1cc2c(Nc3ccc(F)c(Cl)c3)ncnc2cc1O[C@H]1CCOC1` [Afatinib  (TOVOK,  BIBW-2992) (2 mM)] the “scaled lipid accumulation score” value [5] was 1.29 (active).

`CN(C)C/C=C/C(=O)Nc1cc2c(Nc3ccc(F)c(Cl)c3)ncnc2cc1O[C@H]1CCOC1` [Afatinib  (TOVOK,  BIBW-2992) (10 mM)] was tested, and the “scaled lipid accumulation score” value [1] was 0.256.

For `CN(C)CC=CC(=O)Nc1cc2c(Nc3ccc(F)c(Cl)c3)ncnc2cc1OC1CCOC1` (stereo unspecified), the “scaled lipid accumulation score” value [5] was 0.855 (active).

`CN(C)C/C=C/C(=O)Nc1cc2c(Nc3ccc(F)c(Cl)c3)ncnc2cc1O[C@H]1CCOC1` was tested, and the “scaled lipid accumulation score” value [3] was 0.425, the “scaled lipid accumulation score” value [4] was 0.614 and the “scaled lipid accumulation score” value [1] was 0.544.

With `CN(C)CC=CC(=O)Nc1cc2c(Nc3ccc(F)c(Cl)c3)ncnc2cc1O[C@H]1CCOC1` [Afatinib (BIBW2992)] the “scaled lipid accumulation score” value [2] was 1.12 (active).

`CN(C)C/C=C/C(=O)Nc1cc2c(Nc3ccc(F)c(Cl)c3)ncnc2cc1O[C@H]1CCOC1` [Afatinib (BIBW2992)] was tested, and the “scaled lipid accumulation score” value [1] was 0.323.

In the case of `Cc1cc(/C(=C/Nc2ccc(Cl)cc2)C(=O)Nc2ccc(Cl)cc2)on1`, the “scaled lipid accumulation score” value [1] is reported as 0.332.

In the case of `CCCCCC#CCC#CCCCCCCCC(=O)O` [9,12-Octadecadiynoic Acid], the “scaled lipid accumulation score” value [6] is reported as 0.001.

In the case of `Cc1c(C)c2c(c(C)c1O)CCC(C)(CCCC(C)CCCC(C)CCCC(C)C)O2` (stereo not drawn) [Alpha-tochopherol], the “scaled lipid accumulation score” value [1] is reported as ≤ 0.

With `COc1cc(C[C@H]2C(=O)OC[C@@H]2Cc2ccc(OC)c(OC)c2)ccc1O` [Arctigenin] the “scaled lipid accumulation score” value [1] was ≤ -0.006.

With `C/C(=N\NC(=O)C1C(=O)NCC1c1ccccc1)c1cccc(Br)c1` (stereo unspecified) the “scaled lipid accumulation score” value [1] was ≤ -0.001.

With `CCOC(=O)C1=C(N)Oc2ccc(Br)cc2C1C(C#N)C(=O)OCC` (stereo unspecified) the “scaled lipid accumulation score” value [2] was 0.391 and the “scaled lipid accumulation score” value [1] was 0.006.

In the case of `CCOC(=O)C1=C(N)Oc2ccc(Br)cc2[C@H]1[C@H](C#N)C(=O)OCC`, the “scaled lipid accumulation score” value [1] is reported as 1.15 (active).

With `CCCCCCCCCCCCCCCC(=O)OCC(O)C1OC(=O)C(O)=C1O` [L-Ascorbyl 6-palmitate] the “scaled lipid accumulation score” value [2] was 0.009 and the “scaled lipid accumulation score” value [1] was ≤ 0.

For `CC1(CN2CCC(n3c(=O)[nH]c4ccccc43)CC2)OCc2ccccc2-n2cccc21` (stereo unspecified), the “scaled lipid accumulation score” value [1] was 0.057.

With `O=C(Nc1cc(Cl)cc2c1[nH]c1cnccc12)c1cccnc1` [IKK Inhibitor X] the “scaled lipid accumulation score” value [2] was ≤ 0.

With `C#Cc1cccc(Nc2ncnc3cc(OCCOC)c(OCCOC)cc23)c1` the “scaled lipid accumulation score” value [3] was ≤ -0.009, the “scaled lipid accumulation score” value [4] was ≤ -0.009 and ≤ -0.005 and the “scaled lipid accumulation score” value [5] was ≤ -0.009 and ≤ -0.005. For the same molecule, the “scaled lipid accumulation score” value [1] was 0.052 and 0.04.

With `COc1cc2c(N3CCN(C(=O)Nc4ccc(OC(C)C)cc4)CC3)ncnc2cc1OCCCN1CCCCC1` [listing 1 of 2 here] the “scaled lipid accumulation score” value [4] was 0.045, the “scaled lipid accumulation score” value [5] was 0.538 and the “scaled lipid accumulation score” value [1] was 0.65.

With `COc1cc2c(N3CCN(C(=O)Nc4ccc(OC(C)C)cc4)CC3)ncnc2cc1OCCCN1CCCCC1` [listing 2 of 2 here] the “scaled lipid accumulation score” value [1] was 1.24 (active).

With `COc1cc2ncnc(N3CCN(C(=O)Nc4ccc(Oc5ccccc5)cc4)CC3)c2cc1OC` the “scaled lipid accumulation score” value [3] was ≤ -0.001, the “scaled lipid accumulation score” value [4] was ≤ -0.001 and the “scaled lipid accumulation score” value [5] was ≤ -0.001. For the same molecule, the “scaled lipid accumulation score” value [1] was ≤ -0.001.

With `C#Cc1cccc(Nc2ncnc3cc(OC)c(OCCCCCCC(=O)NO)cc23)c1` the “scaled lipid accumulation score” value [2] was 0.652 and the “scaled lipid accumulation score” value [1] was 0.306.

In the case of `COc1cc2c(Nc3ccc(NC(=O)c4ccccc4)cc3)ncnc2cc1OCCCN1CCOCC1` [listing 1 of 4 here], the “scaled lipid accumulation score” value [1] is reported as 1.03 (active).

In the case of `COc1cc2c(Nc3ccc(NC(=O)c4ccccc4)cc3)ncnc2cc1OCCCN1CCOCC1` [listing 2 of 4 here], the “scaled lipid accumulation score” value [1] is reported as 1.14 (active).

With `COc1cc2c(Nc3ccc(NC(=O)c4ccccc4)cc3)ncnc2cc1OCCCN1CCOCC1` [listing 3 of 4 here] the “scaled lipid accumulation score” value [3] was ≤ -0.001, the “scaled lipid accumulation score” value [4] was ≤ -0.009 and the “scaled lipid accumulation score” value [5] was 0.256.

In the case of `COc1cc2c(N3CCN(C(=O)Nc4ccc(OC(C)C)cc4)CC3)ncnc2cc1OCCCN1CCCCC1` [Tandutinib (MLN518)], the “scaled lipid accumulation score” value [2] is reported as 0.295 and the “scaled lipid accumulation score” value [1] is reported as 0.406.

In the case of `C#Cc1cccc(Nc2ncnc3cc(OCCOC)c(OCCOC)cc23)c1` [Erlotinib], the “scaled lipid accumulation score” value (library stock concentration: 5.1 mM) is reported as ≤ -0.006.

In the case of `COc1cc2c(Nc3ccc(NC(=O)c4ccccc4)cc3)ncnc2cc1OCCCN1CCOCC1` [listing 4 of 4 here], the “scaled lipid accumulation score” value [2] is reported as 1.06 (active) and the “scaled lipid accumulation score” value [1] is reported as 1.11 (active).

For `COc1cc2ncnc(N3CCN(C(=O)Nc4ccc(Oc5ccccc5)cc4)CC3)c2cc1OC` [PDGF Receptor Tyrosine Kinase Inhibitor III], the “scaled lipid accumulation score” value [2] was ≤ 0.

With `C#Cc1cccc(Nc2ncnc3cc(OCCOC)c(OCCOC)cc23)c1` [Erlotinib HCl (OSI-744)] the “scaled lipid accumulation score” value [2] was ≤ 0 and the “scaled lipid accumulation score” value [1] was ≤ 0.

For `COc1cc2ncnc(Nc3ccc(NC(=O)c4ccccc4)cc3)c2cc1OC` [Aurora Kinase Inhibitor II], the “scaled lipid accumulation score” value [2] was ≤ 0.
